# From PubChem BioAssay
# The source made the active and inactive calls. No rule for the calls is given here.
# Target: Pantothenate synthetase (Mycobacterium tuberculosis (strain ATCC 25618 / H37Rv)) (UniProt P9WIL5)
# Experiment: Recombinant Mtb pantothenate synthetase (PanC) inhibitors, coupled enzyme, confirmatory (AID 375);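 also: 0% = full reaction with vehicle and 100% = no enzyme background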
# Conditions: coupled enzyme assay; at 10 µM, stronger effect = higher value
# Sequence of Pantothenate synthetase (Mycobacterium tuberculosis (strain ATCC 25618 / H37Rv)) (P9WIL5 whole entry, looked up): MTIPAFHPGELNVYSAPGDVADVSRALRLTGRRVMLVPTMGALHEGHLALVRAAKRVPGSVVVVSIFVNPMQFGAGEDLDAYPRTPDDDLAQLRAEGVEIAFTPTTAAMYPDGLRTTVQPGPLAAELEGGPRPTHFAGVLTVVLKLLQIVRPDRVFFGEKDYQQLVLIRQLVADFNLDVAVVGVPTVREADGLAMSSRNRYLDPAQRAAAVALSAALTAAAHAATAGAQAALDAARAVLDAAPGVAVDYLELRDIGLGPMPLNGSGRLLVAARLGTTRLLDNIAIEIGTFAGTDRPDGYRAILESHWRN
row,SMILES,inhibition
1,CC(C)(C)C(=O)N=C1SC2CS(=O)(=O)CC2N1c1ccc2c(c1)OCO2 (stereo unspecified),0% (inactive)
2,O=C(/C=C/N1CCOCC1)c1ccc(-c2ccccc2)cc1,4% (inactive)
3,CCCCP(=O)(CCCC)c1ccccc1C(=O)O,3% (inactive)
4,Cc1cc(NC(=O)CS(=O)(=O)c2cn(Cc3cccc(F)c3)c3ccccc23)no1,4% (inactive)
5,COC(=O)c1ccccc1S(=O)(=O)N(CCCN1CCOCC1)Cc1cccs1,0% (inactive)
6,CC(=O)Nc1ccc(Cc2ccncc2)cc1,0% (inactive)
